In all, about 330,000 compounds went through this assay and about 1,900 (0.58%) were called active. Inconclusive results (about 4%) are left out. Cut-off read from the data, not from the text of the source: inconclusive = inhibition above about 70% without an active follow-up result; inactive = below that. These entries were drawn from the full list. Entries with a potency or affinity are not part of this list.
Assay: M. tuberculosis growth inhibition, HTS (AID 449762);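 note: bacterial growth assessed after seven days of incubation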
Conditions: M. tuberculosis H37Rv growth inhibition, 7H9 media; at 25 µM; hits give high values

Structure (SMILES)	inhibition
CSc1ccccc1NC(=O)Cn1nnc(-c2ccc(S(C)(=O)=O)cc2)n1	-2.14% (inactive)
NC(=O)C1CCN(Cc2nc(-c3ccccc3)no2)CC1	-14.2% (inactive)
O=c1c2ccccc2cnn1Cc1n[nH]c(=S)n1-c1ccc(F)cc1	4.78% (inactive)
CCOC(=O)N/N=C\c1ccc([N+](=O)[O-])o1	-1.58% (inactive)
CCOC(=O)N/N=C(\C)c1ccc(C)o1	-1.85% (inactive)
CC(C)NC(=O)N(O)C1N(Cc2ccc3c(c2)OCO3)C(=S)SC1(C)C (configuration not stated)	3.94% (inactive)
CCCc1cc(C(=O)OC)c(NC(=O)CCCC(=O)O)s1	0.02% (inactive)
Cc1nn(CC(=O)NCCCc2ccccc2)c(=O)c2cc3occc3n12	3.16% (inactive)
COc1cccc(NC(=O)CN(C)C(=O)CNC(=O)c2ccc(Oc3ccccc3)cc2)c1	7.98% (inactive)
Cc1c(Cl)cccc1NC(=S)N1CCN(C(=O)c2ccco2)CC1	-0.43% (inactive)
Cc1ccc(N2C(=O)C(CN(C)C)C2c2ccccc2)cc1 (configuration not stated)	-6.05% (inactive)
COc1ccc(N2C(=O)C(F)(F)C2c2ccc(C)cc2)cc1OC (configuration not stated)	60.7% (inactive)
CC1=NN(C(=O)c2c(Br)c(C)nn2C)C(O)(C(F)(F)F)C1 (configuration not stated)	0.52% (inactive)
C#CCSc1nc2ccccc2n1C(=O)c1ccc(S(=O)(=O)N2CCCCC2)cc1	-2.86% (inactive)
COC(=O)C1=C(c2ccc(S(C)(=O)=O)cc2)C[C@@H]2CC[C@H]1N2C(=O)N1CCCCC1	3.7% (inactive)
Cc1c(Cl)cccc1NC(=O)NCc1ccccn1	-11.4% (inactive)
Cc1c(C(=O)NCc2ccccn2)oc2c(Cl)cccc12	-3.71% (inactive)
CCC1CCCCN1CCCNC(=O)Cn1nc(C)n2nc(-c3ccccc3)cc2c1=O (configuration not stated)	1.58% (inactive)
CCSc1nnc(CCNS(=O)(=O)c2ccc(C(C)=O)cc2)n1C	0.26% (inactive)
S=C(Nc1cc(Cl)cc(Cl)c1)N1CCCC1	0.04% (inactive)
CCCn1cnc2c(N)c(C)c(C)cc21	-11.4% (inactive)
Cc1cc2c(ncn2Cc2ccccc2)c(N)c1C	2.7% (inactive)
O=C(NNC(=O)C1CCN(c2ncccn2)CC1)c1ccc(F)cc1	0.94% (inactive)
CC(=O)OC1N=C(c2ccccc2Cl)c2cc(Br)ccc2N(C)C1=O (configuration not stated)	-6.48% (inactive)
N#C/C(=C/c1ccc(N2CCCCC2)o1)C(=O)NCCc1c[nH]c2ccccc12	-3.85% (inactive)

Structure (SMILES)	inhibition
N#C/C(=C/c1ccc(Br)s1)C(=O)NCCc1c[nH]c2ccccc12	3.76% (inactive)
CCN1CCc2nc(NC(=O)Cc3ccc4c(c3)OCCO4)sc2C1	-17.6% (inactive)
CC(C)NC(=O)CCCN1C(=O)c2ccccc2Sc2ncccc21	1.48% (inactive)
O=C(O)c1cc(-c2ccncc2)nc2ccc(S(=O)(=O)N3CCOCC3)cc12	3.61% (inactive)
O=C(Nc1ccc(N2CCCC2)c(Cl)c1)c1cccs1	7.74% (inactive)
O=C(NC(=S)Nc1ccc(N2CCOCC2)c(Cl)c1)c1cccs1	3.13% (inactive)
COc1ccc2c(c1)[C@H]1[C@H](CO2)[C@H](c2ccccc2)[C@]2(C)C(=O)Nc3ccc(C)cc3C(=O)N12	1.01% (inactive)
COc1ccc2c(c1)C(=O)N1[C@H]3c4cc(OC)ccc4OC[C@@H]3[C@H](c3ccccc3)[C@]1(C)C(=O)N2	1.44% (inactive)
O=c1c2cccc3c2c(nn1-c1ccccc1)-c1ccccc1-3	-2.02% (inactive)
COc1cccc(NC(=O)CN(C)C(=O)c2c(C)nn(CC(C)C)c2Cl)c1	-7.79% (inactive)
O=C(COc1ccc(Cl)cc1)OCc1csc(Nc2ccccc2)n1	4.58% (inactive)
O=C(COc1ccccc1)OCc1csc(Nc2ccccc2)n1	11.3% (inactive)
CC1CCCC(NC(=O)COC(=O)c2ccc(Br)o2)C1C (configuration not stated)	10.4% (inactive)
COCCN(C(=O)c1cc(-c2ccncc2)nc2ccccc12)c1c(N)n(CC(C)C)c(=O)[nH]c1=O	-4.69% (inactive)
C=C(C)C1Cc2c(C)nn(-c3cccc4ccccc34)c2C1 (configuration not stated)	40.9% (inactive)
C=C(C)C1Cc2c(C)nn(-c3ccccc3)c2C1 (configuration not stated)	5.29% (inactive)
CC(c1ccccc1)N1C(=O)C2C3C=CC(C4CC34)C2C1=O (configuration not stated)	0.61% (inactive)
Cc1cc(C2=NNC(=NC3CC3)SC2)c(C)n1Cc1ccco1	63.5% (inactive)
CCN=C1NN=C(c2cc(C)n(Cc3ccco3)c2C)CS1	-1.01% (inactive)
CCCCn1c(CN2CCN(c3cccc(Cl)c3)CC2)nc2c1c(=O)[nH]c(=O)n2C	62.7% (inactive)
CC1CCCN(C2(O)C(=O)Nc3ccc(Br)cc32)C1 (configuration not stated)	5.15% (inactive)
COCCN(C(=O)COC(=O)c1cc2ccccc2cc1OC)c1c(N)n(Cc2ccccc2)c(=O)[nH]c1=O	-2.06% (inactive)
COc1ccccc1OCC(=O)Nc1ccc(C(N)=O)cc1	-3.41% (inactive)
CC(=Nc1cccc(O)c1)c1sc2ccccc2c1O	11.9% (inactive)
CCCn1nc(C(=O)Nc2ccc(S(=O)(=O)Nc3nccs3)cc2)c2ccccc2c1=O	8.73% (inactive)

Structure (SMILES)	inhibition
O=C(Nc1ccccc1F)Nc1ccccc1Br	4.25% (inactive)
CCOc1ccc(Br)cc1/C(C)=N\NC1=NCCN1	-0.3% (inactive)
COc1ccc(Br)cc1/C(C)=N/NC1=NCCN1	1.92% (inactive)
CC(C)OCCCN1CC(=O)N2C(c3cccc([N+](=O)[O-])c3)c3[nH]c4ccccc4c3C[C@H]2C1=O (some centres not stated)	19.4% (inactive)
CCCc1cc(-c2nc(N)ncc2-c2csc(C)n2)c(O)cc1OC	-5.66% (inactive)
CCc1cc(-c2nc(N)ncc2-c2ccc(Br)cc2)c(O)cc1OC	14.9% (inactive)
CC(C)C(=O)Nc1nc2ccc(S(C)(=O)=O)cc2s1	4.62% (inactive)
O=C(O)c1ccc(-n2c(-c3ccccc3)n[nH]c2=S)cc1	-4.35% (inactive)
CCN1CCN(Cc2ccccc2C)CC1	-5.92% (inactive)
Cc1ccccc1CN1CCN(Cc2ccccc2)CC1	-6.4% (inactive)
CCOC(=O)Cc1csc(SCc2nc3ccccc3c(=O)[nH]2)n1	-2.6% (inactive)
CSC(=S)N/N=C/c1ccc(Br)cc1	57.5% (inactive)
CSC(=S)N/N=C/c1ccc(N(C)C)cc1	3.05% (inactive)
COc1ccccc1N(O)C1CC(=O)N(c2ccc(F)cc2)C1=O (configuration not stated)	10.9% (inactive)
COc1ccccc1N1C(=O)CC(N(O)c2ccccc2)C1=O (configuration not stated)	7.06% (inactive)
S=C(N/N=C/c1ccc(Cl)cc1)N1CCOCC1	10.7% (inactive)
Cc1ccc(/C=N/NC(=S)N2CCOCC2)cc1	-4.55% (inactive)
N#Cc1c(N)nc(Sc2ccc(Cl)cc2)c(C#N)c1-c1ccccc1Cl	7.13% (inactive)
O=C(O)CCCNS(=O)(=O)Cc1ccccc1	2.38% (inactive)
COc1cc(OC)nc(Oc2ccccc2C(=O)Oc2ccccc2Cl)n1	3.91% (inactive)
COc1cc(OC)nc(Oc2ccccc2C(=O)Oc2ccc(C)cc2)n1	-5.69% (inactive)
O=C(NCc1ccccc1)N1CCC(CO)(Cc2cccc(F)c2)CC1	1.55% (inactive)
CC(=O)c1sc(NC(=O)c2c(F)cccc2F)nc1-c1ccccc1	3.31% (inactive)
CCCCCOc1ccc(NS(C)(=O)=O)cc1	-0.68% (inactive)
CCCOc1ccc(NC2=CC(=O)CC(C)(C)C2)cc1	0.84% (inactive)

Structure (SMILES)	inhibition
COc1ccccc1NS(=O)(=O)c1ccc(O)c(C(=O)OCc2cccc([N+](=O)[O-])c2)c1	-3.81% (inactive)
O=C(NCC1CCCO1)C(c1cccs1)N(Cc1cccs1)C(=O)c1ccc(-c2ccccc2)[nH]1 (configuration not stated)	0.19% (inactive)
O=C(NCC1CCCO1)C(c1cccs1)N(Cc1ccccc1)C(=O)c1ccc(-c2ccccc2)[nH]1 (configuration not stated)	14.9% (inactive)
COc1cc(NC(=S)NCCCO)c(OC)cc1Cl	-4.61% (inactive)
CC(=O)c1ccc(C(=O)N2CCCC(CCC(=O)N(C)CCc3ccccn3)C2)s1 (configuration not stated)	-4.61% (inactive)
Cc1c(CN2CCC(CO)(Cc3ccccc3)CC2)c2ccccc2n1C	-7.19% (inactive)
OCC1(Cc2cccc(C(F)(F)F)c2)CCN(Cc2cc(F)cc(F)c2)CC1	14% (inactive)
O=C(CN(C(=O)CCC(=O)Nc1nccs1)c1ccc(F)cc1)NCc1ccccc1	-3.51% (inactive)
CCOC(=O)Cn1cc(-c2ccccc2)nn1	-3.68% (inactive)
Cc1cc(C(F)(F)F)c2c(n1)sc1c(O)cc(=O)[nH]c12	-2.51% (inactive)
O=c1cc(O)c2sc3nc(-c4ccccc4)cc(C(F)(F)F)c3c2[nH]1	5.22% (inactive)
COc1cc(/C=C2\SC(=S)N(N3CCOCC3)C2=O)cc(OC)c1OC	3.16% (inactive)
Cc1ccc(C(C)C)c(OCC(=O)NS(=O)(=O)c2ccc(Cl)cc2)c1	-3.31% (inactive)
O=C(c1ccccc1)N1CCN2C(=O)c3ccccc3C12c1ccc(Cl)cc1 (configuration not stated)	4.61% (inactive)
Cc1ccc(C(=O)N2CCN3C(=O)c4ccccc4C23c2ccc(Cl)cc2)cc1 (configuration not stated)	13.6% (inactive)
COc1cccc(NC(=O)Nc2ccc(Br)cn2)c1	4.97% (inactive)
Cc1[nH][nH]c(=O)c1N=Nc1ccc(Cl)cc1	-1.91% (inactive)
O=c1cc(CSCc2ccc(Cl)cc2)[nH]c(=O)[nH]1	-3.47% (inactive)
CCCNC(=O)c1onc(CSc2ccc(Cl)cc2)c1C(=O)NCCOC	-3.57% (inactive)
Nn1c(SCc2ccc([N+](=O)[O-])cc2)nc2ccccc2c1=O	16.5% (inactive)
CCCCn1c(N)c(C(=O)OCC2CCCO2)c2nc3ccccc3nc21 (configuration not stated)	15.8% (inactive)
Nc1c(C(=O)OCC2CCCO2)c2nc3ccccc3nc2n1C1CCCCC1 (configuration not stated)	1.24% (inactive)
